Source: PubChem BioAssay
Rows were chosen to be rich in hits. Some 8% of all compounds tested hit in one or more screens of this group.
FMDV inh: antivirals against foot and mouth disease virus | FMDV antiviral cell-based qHTS | Potency, µM (highest dose often 57.9 µM), for inactives: at the top dose activity change, negative = inhibition, most hits filed as inhibitors | 1.2% of 410,000 active | AID 1159524; calls by dose curve; tested in HEK293T cells; note: read-out not given here; potency is the fitted concentration of half-maximal effect; % is set by controls: 0 for no effect and ±100 for the full control effect; nearly all actives have a fitted effect of over 45% in size
Lassa entry inh: blocks Lassa virus binding to or entry into cells; Lassa virus pseudotype entry inhibition, cell reporter; Potency, µM (series often up to 37.9 µM), inactives show top-dose activity change, negative = inhibition, usual class: inhibitors; 1.2% of 300,000 active; AID 540256; calls by dose curve; tested in HEK293 cells; note: potency is the fitted concentration of half-maximal effect; % is set by controls: 0 for no effect and ±100 for the full control effect; nearly all actives have a fitted effect of over 50% in size
HCMV antiviral: human cytomegalovirus inhibition; HFF cells, HCMV-luciferase reporter, 72 h; active compounds read low; activity change, negative = inhibition, % at 57.5 µM; 4.5% of 410,000 active; in the data active = activity change below about -60%; inconclusive = no clear call, values can overlap the other calls; inactive = above about -39%; note: % is set by controls: 0 for no effect and ±100 for the full control effect
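Cell-based, HFFs, 1000 cells/well, 16 h 37C; cpds in DMSO + HCMV-luc, MOI 1 PFU/cell; 72 h 37C; OneGlo luminescence after 5 min RT; norm. to buffer vs Salinomycin 10uM.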
SARS PLP yeast: SARS-CoV PLP inhibition in yeast; 0.19% of 330,000 active; Potency, µM (doses to about 32.9 µM), inactives show at the top dose activity, positive = growth rescue, hits mostly activators; AID 485353; S. cerevisiae expressing SARS-CoV PLpro, growth rescue; calls by dose curve; note: potency is the fitted concentration of half-maximal effect; 0% is about no effect; nearly all actives have a fitted effect of over 55% in size
HCV inhibitor: inhibitors of hepatitis C virus infection | Huh7.5.1 HCVcc-Cre infection, luciferase reporter, 44 h | Potency, µM (highest dose often 41.8 µM), for the others: top-dose activity change, negative = inhibition, usual class: inhibitors | 3.4% of 340,000 active; active = well fitted inhibition curve with a large enough effect; inconclusive = small, poorly fitted or top-dose-only effect, or another doubt; inactive = no such curve, though single readings can be large or run the other way; note: potency is the fitted concentration of half-maximal effect; % is set by controls: 0 for no effect and ±100 for the full control effect
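Cells seeded at 1,000/well and cultured 4 h, then compounds added followed by HCVcc-Cre virus (~0.5 moi). After 44 h further culture, luciferase substrate was added, plates held 15 min at room temperature, and luminescence read for 15 sec.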
Marburg entry inh: inhibitors of Marburg virus binding or cell entry. AID 540276. Marburg virus pseudotyped entry inhibition, cell reporter. Potency, µM (highest dose often 37.8 µM), inactives show at the top dose activity change, negative = inhibition, hits mostly inhibitors. 1.8% of 300,000 active; calls by dose curve; tested in HEK293 cells; note: potency is the fitted concentration of half-maximal effect; % is set by controls: 0 for no effect and ±100 for the full control effect
Starred values were filed as active, the others as inactive; ? = inconclusive; . = not tested or not shown; ! = not active in a repeat; [ ] = remark or other dose.

SMILES	FMDV inh	Lassa entry inh	HCMV antiviral	SARS PLP yeast	HCV inhibitor	Marburg entry inh
CS(=O)(=O)NCC(c1ccco1)N1CCN(c2ccccc2)CC1 (stereo not drawn)	-13%	7%[46.1 µM]	96	.	.	.
CCCCC(=O)NC(c1ccc(OC)cc1)c1ccc2cccnc2c1O (stereo not drawn)	-19%	.	-98*	.	.	.
CC(=O)c1ccccc1NC(=O)c1ccc(N2CCCC2=O)cc1	-8%	11µM*	-9	-1%	13µM*	5%[46.1 µM]
O=C1CC2(CCN(C(=O)c3cccc(Cl)c3)CC2)Oc2ccccc21	?	12%[46.1 µM]	-99*	.	17%	16%
CCn1c(=O)c2c(nc3n2CCCN3CCc2ccc(OC)c(OC)c2)n(C)c1=O	?	-13%	29	0%	-19%	-17%
O=C(Nc1nnc(-c2ccccc2SCc2ccccc2F)s1)Nc1ccccc1F	1%	1%	-61*	0%	25%	?
CCN(C(=O)c1ccc(N2CC3CC(C2)c2cccc(=O)n2C3)c(NC(=O)c2ccncc2)c1)c1cccc(C)c1 (stereo not drawn)	-10%	.	-75*	3%	15%	.
O=C(CCCc1c[nH]c2ccccc12)NCc1ccccc1F	24%	7.9µM*	28	-2%	-24%	-19%[46.1 µM]
COc1cccc(Cn2c(=O)ccc3ccccc32)c1	22%	.	-81*	0%	-1%	.
Cc1cc(C(=O)OCC(=O)Nc2cccc(S(N)(=O)=O)c2)c2ccccc2n1	-30%	9%	?	1%	15%	16%[46.1 µM]
CCCn1c(N2CCN(Cc3ccc(Cl)cc3)CC2)nc2ccccc21	-28%	.	-14	-2%	13µM*	.
CC1CCc2nc3ccccc3c(C(=O)OCC(=O)NC3CCS(=O)(=O)C3)c2C1 (stereo not drawn)	-10%	-9%	-17	7%	10µM*	-10%[46.1 µM]
Cc1ccc2scc(N3CCc4ccccc4C3)c(=O)c2c1	-8%	26%[46.1 µM]	25	.	.	.
O=C(C1CC12CCN(Cc1cccc3cccnc13)CC2)N1CCN(Cc2cccs2)CC1 (stereo not drawn)	-9%	.	.	.	.	.
O=C(CCCN1C(=O)/C(=C\c2cccs2)SC1=S)Nc1ccc(O)cc1	-11%	?	-99*	0%	?	?
CCCCNC(=O)CN1CCN(c2ccc(NC(=O)c3ccc(OC)cc3)cc2C(=O)O)CC1	8%	16%[46.1 µM]	9	.	.	.
COc1ccc(C(=O)Nc2cnn(Cc3c(F)cccc3Cl)c2)cc1OC	1%	.	52	0%	13µM*	.
CCOc1ccc(NC(=O)Nc2cccc(C(=O)O)c2)cc1	1.6µM*	?	22	-6%	-22%	?
CCn1c(=O)c(-c2ccccc2)c(O)c2ccccc21	-13%	1%	-17	-3%	-3%	-1%
Cc1c(CC(=O)NCCCO)c(=O)oc2cc3c(cc12)CCC(C)(C)O3	10%	.	30	0%	4%	.
COCCNC(=O)[C@@H]1[C@@H](CO)[C@@H]2Cn3c(cccc3=O)[C@H]1N2Cc1cccc(Cl)c1	.	.	-4	.	.	.
COc1ccc(-c2c3c(nc4sc(C(=O)Nc5ccccc5)c(N)c24)CCC3)cc1	0%	7%	37	.	-7%	1%
COc1ccc(NS(=O)(=O)c2ccc(N3CCOCC3)c(NC(=O)c3ccc(F)cc3)c2)cc1	72%	?	-33	21%	?	3.5µM*
O=C(Cc1ccc([N+](=O)[O-])cc1)c1ccc(O)cc1O	24%	.	36	0%	14%	.
CCCc1cc(C(N)=O)c(NC(=O)c2ccoc2C)s1	14%	14%	22	-19%	7.1µM*	-21%
SMILES	FMDV inh	Lassa entry inh	HCMV antiviral	SARS PLP yeast	HCV inhibitor	Marburg entry inh
Clc1ccc(-c2nc3ccccn3c2Nc2ccc3c(c2)OCCO3)s1	55%	-12%[46.1 µM]	28	.	.	?
O=C(CN1CCCCC1)N1c2ccccc2Oc2ccccc21	-12%	8%	-3	-2%	-4%	-27%
O=C(OCC1OC2C(Oc3nc(=O)ccn32)C1O)c1ccccc1 (stereo not drawn)	19%	5%	7	5%	6%	-6%
COc1ccc(N=CC2=C(O)CC(C)(C)CC2=O)cc1	25%	16%	-9	13µM*	-3%	-15%[46.1 µM]
CCn1c(NCc2ccco2)nc2c1c(=O)n(C)c(=O)n2C	-22%	17%	24	4%	7%	0%
CCc1sc(NC(=O)C(C)C)nc1-c1ccccc1	-14%	?	-78*	-2%	-6%	2%[46.1 µM]
Cc1ccc(S(=O)(=O)N2CCC(C(=O)Nc3ccc(C(C)C)cc3)CC2)cc1	0%	.	4	-1%	11µM*	.
CNCc1c(OCc2ccccc2)ccc2ccccc12	-2%	?	-7	-9%	?	?
CC1=NN(c2ccccc2)C(=O)/C1=C/C=C/c1ccccc1	35µM*	-21%	-69*	-5%	12%	?
C/C(=N\NC(=O)c1ccccn1)c1ccc(Cl)cc1	23%	?	-17	-2%	-10%	?
CCCCC(=O)N(CCOC)c1nnc(-c2ccccc2C)s1	-6%	0%[46.1 µM]	-15	0%	1.8µM*	?
Cc1sc2nc(CN3CCCC3)nc(N3CCN(S(=O)(=O)c4cccs4)CC3)c2c1C	-7%	-7%	-15	0%	-17%	15µM*!
S=c1[nH]nc(C2CCCCC2)n1/N=C/c1ccncc1	-14%	1%	-88*	0%	8%	0%[46.1 µM]
COc1ccc2nc(SCC(=O)NCc3ccc4c(c3)OCO4)[nH]c2c1	-16%	2%	?	11%	6%	-12%
CCOC(=O)c1ccccc1NC(=O)COC(=O)C1CCN(S(=O)(=O)c2ccccc2C(=O)OC)CC1	-12%	-12%	-14	-4%	1%[8.37 µM]	15%
O=C(O)C1=C[C@H](c2csc3ccccc23)C[C@H](OCc2ccc(CO)cc2)O1	-4%	.	5	-2%	27%	.
COc1cccc(N2CCN(c3nc(-c4ccccc4C)cc(=O)[nH]3)CC2)c1	-12%	.	-98*	-15%	?	.
CC(=O)c1c(N2CCN(c3ccc(F)cc3)CC2)nc(=S)n(Cc2ccccc2)c1C	?	-24%	-68*	-6%	?	?
CCCC[C@H]1COCCS(=O)(=O)N1Cc1cccc([N+](=O)[O-])c1	-1%	.	-100*	-4%	-5%	.
Cc1cccc(CNc2ccc(C(CC(N)=O)NC(=O)c3ccccc3)cc2[N+](=O)[O-])c1 (stereo not drawn)	0%	.	5	0%	?	.
